Screens (PubChem BioAssay)
TRPM1 prom inh = inhibitors of MITF-dependent TRPM1 promoter reporter, primary screen, cell-based, SK-MEL-5, single point, luciferase | 330,000 tested, 0.83% active | inhibition, % at 12.5 µM | SK-MEL-5 TRPM1 promoter luciferase, 24 h;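 active = mean inhibition across replicates of 60% or more, whatever share of single replicates reaches that level; inconclusive = some that reach 60%, reason not given; inactive = mean inhibition across replicates below 60%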
ABHD5-PLIN5 inh = ABHD5-PLIN5 interaction inhibitors, primary screen, cell lysate, split luciferase complementation, luminescence. inhibition, % at 4 µM. Split G. princeps luciferase complementation, 4 h. 360,000 tested, 0.78% active;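 active = inhibition above the mean inhibition across every tested compound plus 3 SD, cut at about 22% in these data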;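 note: 0% = DMSO only wells and the 100% control is not disclosed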
Shn3 3UTR inh = reduction of Shn3 3'UTR firefly luciferase signal, primary screen, Schnurri-3 inhibitor project, cell-based, Clone20 osteoblasts, set 2 | AID 588674, 2011 | Clone20 osteoblast Shn3 3'UTR firefly luciferase, 24 h | 360,000 tested, 0.52% active | inhibition, % at 12.5 µM;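 active = mean inhibition of at least 75% with every replicate also reaching 75%; inconclusive = mean inhibition at least 75% but some replicate below; inactive = mean inhibition below 75%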;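 note: 0% = median of neutral control wells and 100% = pilot-screen positive control compound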
PAX8 inh HTS = inhibitors of PAX8-driven TPO luciferase reporter, primary screen, RMG-I cells, single concentration; AID 652154, 2013; SteadyGlo, 24 h; inhibition, % at 12.6 µM; 360,000 tested, 1.2% active;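 active = mean replicate inhibition at least 60% with every replicate also reaching 60%; inconclusive = only one of the two criteria is met; inactive = mean below 60% and not all replicates reaching 60%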;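 note: luciferase light reporting Pax8 driven TPO promoter activity; plate controls were median of neutral control wells for no effect and mitoxantrone controls for full effect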
Peg3 prom inh = Peg3 promoter-driven luciferase inhibitors, primary screen, cell-based, HeLa, luciferase luminescence; HeLa PEG-Prom luciferase reporter, overnight; inhibition, % at 20 µM; 360,000 tested, 1.7% active; AID 588405, 2011;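 active = inhibition of at least 50% at 20 µM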
EWS-Fli block = EWS/Fli-driven NR0B1 reporter inhibitors, primary screen, A673 cells, NR0B1 luciferase, luminescence, MLPCN library. viability-normalised. inhibition, % at 12.6 µM. 350,000 tested, 0.67% active;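 active = mean inhibition of at least 50% after viability correction, with every replicate also passing that limit; inconclusive = mean reaches 50% but only one of two replicates passes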;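 note: firefly luciferase signal divided by Alamar Blue viability fluorescence both relative to DMSO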
* hit, by the source's call; u = inconclusive; x = no result given. Compounds with a hit are over-represented: about 3% of the library has one in this group of screens.

SMILES	TRPM1 prom inh	ABHD5-PLIN5 inh	Shn3 3UTR inh	PAX8 inh HTS	Peg3 prom inh	EWS-Fli block
C/C=C/c1ccc2c(c1)O[C@H](CN(C)C(=O)Nc1cc(F)ccc1F)[C@@H](C)CN([C@H](C)CO)S2(=O)=O	x	x	x	x	x	24
CC(C)CC1NC(=S)N(Cc2ccccc2)C1=O (stereo not given)	5	-1	9	90*	99*	15
CC(=O)c1ccc(N/N=C(/C(N)=O)C2=NC(C)(C)Cc3ccccc32)cc1	5	1	29	41	77*	x
C[C@@H]1CCCCO[C@@H](CN(C)C(=O)Nc2ccc(F)cc2)[C@H](C)CN([C@H](C)CO)C(=O)c2cc(NS(C)(=O)=O)ccc2O1	x	x	x	16	x	-13
O=C(CCS(=O)(=O)c1ccccc1)Nc1nncs1	1	-3	18	67*	35	-27
C[C@H]1CN([C@@H](C)CO)C(=O)c2cc(-c3ccncc3)cnc2O[C@@H]1CN(C)Cc1cccnc1	x	x	x	x	x	1
O=C(Nc1ccncc1)Nc1cccc(C(F)(F)F)c1	-15	4	8	-9	21	18
O=C(c1ccccc1)c1c2c(cc3sc4ccccc4[n+]13)-c1cccc3cccc-2c13	86*	16	78	66*	101*	x
CC(C)c1ccc(-c2nnn(CCC(=O)O)n2)cc1	87*	5	36	x	31	x
CCc1nc2ccc(C(=O)NC3CCN(Cc4ccccc4)CC3)cn2c1N(C)Cc1cc2ccccc2s1	x	13	49	u	94*	22
COc1ccc(NC(=O)N(C)C[C@H]2Oc3c(NS(=O)(=O)c4ccc(OC)cc4)cccc3C(=O)N([C@@H](C)CO)C[C@@H]2C)cc1	x	x	x	-44	x	4
Cc1ccc(NC(=O)c2sc(Cl)nc2C)c(C)c1	-7	1	-31	-7	-24	x
C=CCC[C@@H](Cc1ccc(F)cc1)C(=O)OC[C@@H](Cc1c[nH]c2ccccc12)NC(=O)[C@@H](CC=C)CC(=O)NCCO	7	-4	36	-2	19	11
C[C@@H]1CN([C@H](C)CO)S(=O)(=O)c2ccc(-c3ccccc3)cc2O[C@H]1CN(C)Cc1ccccn1	x	x	x	x	x	73*
N/C(=N\OCc1ccc([N+](=O)[O-])cc1)c1ccccn1	73*	x	x	x	x	x
C[C@@H]1CC=C[C@H]2[C@H]1C(=O)N(Cc1ccccc1)[C@H]2c1cccc([N+](=O)[O-])c1	-8	3	87*	-22	18	15
COc1ccc(S(=O)(=O)N(C)C[C@@H]2Oc3cc(C#CC4CC4)ccc3S(=O)(=O)N([C@H](C)CO)C[C@@H]2C)cc1	x	x	x	x	x	13
CO[C@@H]1CN(C)C(=O)c2ccc(NS(=O)(=O)c3ccc(C)cc3)cc2OC[C@@H](C)N(C(=O)NC(C)C)C[C@H]1C	x	x	x	x	x	-4
C[C@H]1CN([C@@H](C)CO)C(=O)Cc2cc(NC(=O)NC3CCCCC3)ccc2O[C@H]1CN(C)S(=O)(=O)c1ccc(Cl)cc1	x	x	x	79*	x	-5
Cc1ccc(S(=O)(=O)N(C)C[C@@H]2OCCCC[C@@H](C)Oc3ccc(N(C)C)cc3C(=O)N([C@H](C)CO)C[C@@H]2C)cc1	x	x	x	4	x	0
C[C@H](CO)N1C[C@H](C)[C@H](CN(C)C(=O)NC2CCCCC2)Oc2ccc(NC(=O)Nc3ccc(F)cc3)cc2CC1=O	x	x	x	-8	x	-6
COc1ccccc1C1=NNC(=Nc2cccc(S(=O)(=O)N(C)C)c2)SC1	1	-22	37	84*	7	41
COc1ccc(N=Nc2cc(C)ccc2O)cc1	-50	0	-58	-132	-276	1
CCOc1cc(/C=N\NC(N)=O)cc(Br)c1OC(C)C	-1	-6	-16	x	56*	x
Cc1nc2c(OCc3ccc(F)c(F)c3)cccn2c1N(C)C(=O)CCC1CCCC1	x	4	21	28	26	13
CN1CCCCN2[C@H](CO)[C@@H](c3ccc(-c4ccc(F)cc4)cc3)[C@H]2C1	x	x	x	-5	x	-3
COc1cc(/C=C/C(=O)c2ccc(O)cc2)ccc1OCC#N	22	18	32	55	97*	27
O=Cc1[nH]c2ccccc2c1N(C(=O)CCl)c1ccc([N+](=O)[O-])cc1	-3	2	x	90*	6	18
